Data reported in PubChem BioAssay.
“And” between values parts separate entries of the source, which are not always exact repeats. Equal values may be shown once. Unmarked numbers belong to inactive results. The source made the active and inactive calls. Unless noted, no rule for the calls is given here.

What was measured:
[1] = antimalarial activity against Dd2 strain (AID 2302;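 active = growth inhibition above 50% at the single 2 µM test dose, taken to imply half-maximal potency below 2 µM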;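 also: 0% = DMSO untreated growth and 100% = chloroquine plus artemisinin killed control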); conditions: P. falciparum Dd2 in RBCs, LDH growth readout, 72 h; at 2 µM; stronger effect = higher value
[2] = HepG2 cytotoxicity, primary screen, cytotoxicity control for P. falciparum antimalarial project, cell-based, ATP luminescence (AID 2303;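 active = inhibition above 50%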;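 also: 0% = DMSO wells and 100% = digitonin-killed cells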); conditions: HepG2 viability, 24-48 h, at 10 µM, stronger effect = higher value
[3] = biological target: L-lactate dehydrogenase (Plasmodium falciparum (isolate CDC / Honduras)) (UniProt Q27743); assay: PfLDH activity inhibition – cell lysate, 3D7 strain, counter-screen for P. falciparum growth inhibition project (AID 2304);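 also: 0% = vehicle and 100% = reference inhibitor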; conditions: P. falciparum 3D7 crude extract, LDH APAD/NBT absorbance; at 2 µM; stronger effect = higher value
[4] = inhibition of 3D7 malaria parasite growth – strain 3D7 (AID 2306);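 also: 0% = DMSO wells and 100% = chloroquine plus artemisinin control wells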; conditions: P. falciparum 3D7 erythrocytic growth, LDH absorbance, 72 h; at 2 µM; stronger effect = higher value

L-lactate dehydrogenase (Plasmodium falciparum (isolate CDC / Honduras)), sequence (Q27743 whole entry, looked up): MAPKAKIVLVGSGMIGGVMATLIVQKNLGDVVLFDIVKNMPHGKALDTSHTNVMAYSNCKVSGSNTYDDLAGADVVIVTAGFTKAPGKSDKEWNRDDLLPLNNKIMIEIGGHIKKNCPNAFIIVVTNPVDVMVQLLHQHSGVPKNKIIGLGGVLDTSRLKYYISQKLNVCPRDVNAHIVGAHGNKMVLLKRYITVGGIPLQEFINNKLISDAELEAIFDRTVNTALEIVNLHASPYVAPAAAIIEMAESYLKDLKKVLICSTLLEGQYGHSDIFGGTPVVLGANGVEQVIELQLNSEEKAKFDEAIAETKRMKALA

SMILES | growth inhibition [1] | inhibition [2] | inhibition [3] | growth inhibition [4]
C[C@@H]([C@@H](CCCc1ccc(Cl)cc1)C(=O)N[C@H](C(=O)Nc1cccnc1)C(C)(C)C)N(O)C=O | 99% (active) | 7% | 1% | 100% (active)
O=[N+]([O-])c1ccc(Nc2nc(NN=Cc3cc(Cl)cc(Cl)c3O)nc(Nc3ccccc3)n2)cc1 | 72% (active) | 29% | -6% | 100% (active)
CO[C@H](C)[C@H](NC(=O)[C@H](CC(C)C)[C@H](CCC(F)(F)F)N(O)C=O)C(=O)Nc1nccs1 | 96% (active) | 0% | 1% | 99% (active)
CCOc1cc(C=NNc2nc(C)cc(-n3nc(C)cc3C)n2)ccc1O | 52% (active) | 46% | 2% | 93% (active)
O=[N+]([O-])c1cccc(-c2nc3ccc(C4=N[C@H]5CCCC[C@H]5N4)cc3[nH]2)c1 | 81% (active) | 4% | -7% | 101% (active)
Cc1cc(-c2cc(-c3ccc(OCCN(C)C)cc3)[nH]c2-c2ccc3c(c2)CCC3=NO)ccn1 | 92% (active) | -13% | -3% | 100% (active)
c1cc2nc(CCCCc3nc4ccc(C5=N[C@H]6CCCC[C@H]6N5)cc4[nH]3)[nH]c2cc1C1=N[C@H]2CCCC[C@H]2N1 | 88% (active) | 5% | 6% | 90% (active)
Nc1cc(C=Cc2ccc(O)cc2)nc2ccccc12 | 14% | 15% | 3% | 100% (active)
COc1ccc2ncc(F)c(CCN3C[C@H](CNCc4nc5c(cc4Cl)OCC(=O)N5)[C@H](O)C3)c2n1 | 15% and 23% and 30% | 13% and 5% and 12% | 0% and -2% and 2% | 93% (active) and 90% (active)
O=C(/C=C/c1ccc(Cl)c(Cl)c1)NCCCCCN1CC[C@H](c2c[nH]c3ccccc23)[C@H](O)C1 | 9% | 12% | -5% | 96% (active)
O=C(NN=Cc1nc2ccccc2[nH]1)c1cccc([N+](=O)[O-])c1 | 82% (active) | -3% | 2% | 99% (active)
Cc1[nH]c2c(c(=O)c1Cl)-c1ccc(Oc3cccc(C(F)(F)F)c3)cc1C2=O | 97% (active) | 25% | 2% | 98% (active)
COc1ccc(Nc2nc(NN=Cc3ccc(O)cc3)nc(Nc3ccc([N+](=O)[O-])cc3)n2)cc1 | 16% | -1% | 0% | 93% (active)
O=[N+]([O-])c1ccc(C=NO)nc1 | 98% (active) | 80% (active) | 2% | 80% (active)
CCC[C@@H]([C@@H](CC1CCCCC1)C(=O)N[C@H](C(=O)Nc1ccccn1)[C@H](C)CC)N(O)C=O | 87% (active) | 24% | 2% | 96% (active)
CC(=NO)C1=C(O)C(c2ccccc2)N(c2ccccc2)C1=O (stereo unspecified) | 23% | 12% | -1% | 99% (active)
COc1ccc2nc(C)cc(NN=Cc3cc(C)ccc3O)c2c1 | 100% (active) | 78% (active) | -2% | 100% (active)

SMILES | growth inhibition [1] | inhibition [2] | inhibition [3] | growth inhibition [4]
CN(C)C(=S)NN=Cc1cccc(O)c1O | 55% (active) | 11% | -2% | 91% (active)
Oc1cccc(-c2nc(-c3ccccc3)c(-c3ccc4oc5ccc(-c6[nH]c(-c7cccc(O)c7)nc6-c6ccccc6)cc5c4c3)[nH]2)c1 | 35% | 30% | 4% | 91% (active)
NC(N)=NN=Cc1c[nH]c2ccc(-c3ccccc3)cc12 | 61% (active) | 15% | -2% | 84% (active)
C=CC[C@H](C[C@H](O)[C@H](Cc1ccccc1)NC(=O)c1ccc(-c2cccnn2)cc1)C(=O)NC1CCCCC1 | -1% | 2% | 4% | 83% (active)
CCCCCC(C)C(C)c1cc(O)c2c(c1)OC(C)(C)CC2=Cc1ccncc1 (stereo unspecified) | 78% (active) | -8% | 2% | 100% (active)
Cc1ccc(-c2cncc(-c3cc(NC4CCN(Cc5ccccc5)CC4)nc(-c4ccccc4)n3)c2)cc1 | 66% (active) | -2% | -4% | 100% (active)
CCOc1cc(C=Cc2nc3ccccc3c(=O)[nH]2)cc(Cl)c1O | 90% (active) | 25% | 2% | 83% (active)
COc1ccc2nccc([C@@H](O)CN3CC[C@H](NCc4nc5c(cc4Cl)SCC(=O)N5)[C@H](F)C3)c2c1 | 94% (active) and 100% (active) | 10% and 20% | -3% and 1% | 94% (active) and 99% (active)
CC(C)C[C@@H](C(=O)N[C@H](C(=O)Nc1nccs1)C(C)(C)C)[C@H](CCC(F)(F)F)N(O)C=O | 71% (active) | 11% | 5% | 97% (active)
COc1ccc(Nc2nc(NN=Cc3cc(Br)c(O)cc3O)nc(Nc3ccc([N+](=O)[O-])cc3)n2)cc1 | 23% | 30% | 4% | 97% (active)
Cc1[nH]c2ccccc2c1C=NNc1nc(Nc2ccccc2)nc(Nc2ccccc2)n1 | 23% | 3% | 6% | 87% (active)
CN(C)C[C@H](O)[C@@H](c1ccccc1)c1ccc(Cl)cc1 | 4% | 4% | 2% | 99% (active)
O=C(/C=C/c1ccc(Cl)c(Cl)c1)NCCCCCN1CC[C@H](c2c[nH]c3ccccc23)[C@@H](O)C1 | -2% | 34% | -3% | 99% (active)
Oc1ccc2ccccc2c1C=NNc1nc(Nc2ccccc2)nc(Nc2ccccc2)n1 | 73% (active) | 55% (active) | -2% | 99% (active)
O=C(NC=Nc1cc([N+](=O)[O-])c(-c2cccnc2)n1-c1ccc(O)cc1)c1ccccc1 | 62% (active) | 17% | 6% | 102% (active)
CCCC[C@@H](C(=O)NCc1ccccc1C(F)(F)F)N1C(=O)CCC1C(=O)Nc1ccc([N+](=O)[O-])cc1 (stereo partly specified) | 2% | 7% | 0% | 94% (active)
O=C(NC=Nc1cc([N+](=O)[O-])c(-c2ccncc2)n1-c1ccccc1)c1cccc(O)c1 | 56% (active) | 2% | 4% | 100% (active)
